Molecules are shown by their SMILES. Compounds without any hit were thinned out: in the full panel of roughly 83,000, 20% have a hit.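 Values shown are percent growth following 48 h exposure of cells in 96-well plates to a single concentration of compound; below 10 was considered active.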 Active and inactive are the calls of the source.

For the experiment, the system named is HL-60(TB) leukemia. The experiment can be described thus: NCI-60 one-dose screen, 48 h (100 = growth as untreated, 0 = no growth, -100 = all killed). Conditions: 10 µM unless noted.
As to `CC(=O)O[C@]1(C)C[C@H](O)[C@]2(O)C=CO[C@H](O[C@@H]3O[C@H](CO)[C@@H](O)[C@H](O)[C@H]3O)[C@@H]21`, the growth is 92.5% (inactive).

Turning to `COCc1cnccc1NC1CCCCCC1`, the growth is 86.2% (inactive).

Turning to `CCCC(=O)OCC1OC(n2cnc3c(=S)nc(N)[nH]c32)C(OC(=O)CCC)C1OC(=O)CCC` (stereo not given), the growth was 13.2% (inactive).

In the case of `Nc1nc(-c2ccccn2)cc(-c2cc(-c3ccccn3)nc(N)n2)n1`, the growth was 105% (inactive).

For `Clc1ccc(Nc2scc3[n+]2CCC3)cc1`, the growth is 98.3% (inactive).

For the compound `CCCCC#Cc1c(/C=C(\CCCC)SCC)n(C)c(=O)[nH]c1=O`, the growth is 92.8% (inactive).

As to `Clc1ccc(-c2n[nH]c3c2Cc2ccccc2-3)cc1Cl`, the growth was 100% (inactive).

Take `COc1cc(C2C3=C(COC3=O)N(CCO)c3cc4c(cc32)CCC4)cc(OC)c1O` (stereo not given): the growth was -8.61% (active).

`Cc1ccc(C(=O)c2ccc(CC(=O)N/N=C/c3ccc(O)cc3O)n2C)cc1`: the growth was 4.48% (active).

In the case of `O=C(Cc1ccccc1)Nc1cccc(N=Cc2ccccc2O)c1`, the growth was 100% (inactive).

As for `O=C1c2c(c3c4ccccc4n(CCCCCCBr)c3c3[nH]c4ccccc4c23)C(=O)N1O`, the growth is -41.7% (active).

As for `Cc1ccc(Cl)cc1Nc1nc(C(F)(F)F)ccc1C(=O)N/N=C/c1c(Cl)cccc1Cl`, the growth is 17.3% (inactive).

For the compound `CCOC(=O)/C(C#N)=C1/NNC(=Nc2cccnc2)S1`, the growth is 102% (inactive).

With `CCCCCCCCCCCCCCCC(=O)OCC1OC(n2cnc3c(=S)nc(N)[nH]c32)C(OC(=O)CCCCCCCCCCCCCCC)C1OC(=O)CCCCCCCCCCCCCCC` (stereo not given), the growth was 86% (inactive).

As for `O=C(Nc1cnc(Nc2ccc(N3CCOCC3)nc2)nc1Oc1ccc(C(F)(F)F)cc1)c1ccncc1`, the growth is 98.6% (inactive).

For the compound `COc1ccc2c(c1)/C(=C\c1c[nH]c3ccc(F)cc13)C(=O)N2`, the growth is 88.3% (inactive).

Take `Cc1ccc(NC(=O)c2nc(S(C)(=O)=O)oc2-c2ccc(F)cc2)cc1Nc1ccc2ncn(C)c(=O)c2c1`: the growth was 46.5% (inactive).

For `COCCn1cc(-c2csc(-c3cn(C)c4ccc(F)cc34)n2)c2cccnc21`, the growth was 84.7% (inactive).

Consider `Clc1ccc(Nc2ncc(Cc3cccc(Cl)c3Cl)s2)cc1`, for which the growth was 100% (inactive).

Turning to `CCN1CCN(Cc2ccc(NC(=O)Nc3nc(-c4cc(OC)c(OC)c(OC)c4)cs3)cc2C(F)(F)F)CC1`, the growth was 8.19% (active).

Consider `Cc1cc2c(cc1C)NC1=C(N2)OC(c2c3ccccc3cc3ccccc23)C1=O` (stereo not given), for which the growth was 2.98% (active).

For the compound `CC(C)[C@@H](C)/C=C/[C@@H](C)[C@H]1CCC2=C3C=CC4=CC(=O)CC[C@]4(C)[C@H]3CC[C@@]21C`, the growth was 93.9% (inactive).

As for `CC(=O)Nc1ccc(-n2cnc3cc(-c4ccc(OCCN5CCCCC5)cc4)ccc32)cc1`, the growth is 98.3% (inactive).

Regarding `CCOC(=O)c1cc(C(=O)c2cc(OC)cc(OC)c2)n2ncccc12`, the growth is -21.7% (active).

Take `COc1ccc(OC)c(CCn2cncc2-c2c[nH]c3ccccc23)c1`: the growth is 80.8% (inactive).

As to `Cc1c(Cl)cccc1NC(=O)CN1CCOCC1`, the growth was 81.7% (inactive).

For the compound `COc1ccc(-c2cnc(-c3ccncc3-c3cccc(OC)c3)o2)cc1`, the growth was 0.0287% (active).

`Cc1cc2nc3c4cc([N+](=O)[O-])cc([N+](=O)[O-])c4n(CCN(C)C)c3nc2cc1C`: the growth is 98.2% (inactive).

For the compound `CN(C)C(=S)N/N=C\C=N/NC(=S)N(C)C`, the growth was -23% (active).

As to `COc1cc(OC)c(/C=C/c2cc[n+](C)c3ccccc23)c(OC)c1`, the growth is -25.6% (active).

On to `O=C(O)c1cc([N+](=O)[O-])ccc1Cl`, for which the growth is 104% (inactive).

In the case of `O=[N+]([O-])c1c(O)c(CNCCCO)cc(CNCCCO)c1O`, the growth was 75.8% (inactive).

Turning to `COc1ccc(C(=O)c2cc3c(N)c(C(=O)Nc4cccc(Br)c4C)sc3nc2C)cc1`, the growth was -58.7% (active).

In the case of `CCN(CC)CC(C)Nc1ccc([N+](=O)[O-])c2sc3ccccc3c(=O)c12` (stereo not given), the growth was -26.2% (active).

Turning to `CC(=O)c1ccc(Nc2nc(NCCO)nc(Nc3ccc(Cl)cc3)n2)cc1`, the growth is 103% (inactive).

As to `O=C(c1ccc(Nc2nccc(NCCCCNc3ccnc4cc(Cl)ccc34)n2)cc1)N1CCCCC1`, the growth is -22.3% (active).

Take `COc1cc(C(=O)N2CCN(C(=O)c3cc(OC)c(OCc4ccccc4)cc3N)CC2)c(N)cc1OCc1ccccc1`: the growth was 112% (inactive).

With `C/C(=N\NC(=O)C(C)SC(C)C(=O)N/N=C(\C)c1cccnc1)c1cccnc1` (stereo not given), the growth is 77.1% (inactive).

Consider `O=S(=O)(NCCCNc1cc(-c2cn(-c3ccccc3)nc2-c2ccccc2)ccn1)c1ccc(C(F)(F)F)cc1`, for which the growth was 39.1% (inactive).

As for `O=S(=O)(NCCNc1nccc(-c2c(-c3ccc(F)cc3)nc3sccn23)n1)c1ccc2ccccc2c1`, the growth is 88.1% (inactive).

These data come from PubChem BioAssay (NCI).
